Where “and” joins values, the source holds several entries; their conditions need not be identical. Identical values can stand only once.

The test system of this test is H9c2. As to the kind of experiment: protection of cardiomyocytes from stress damage, SAR follow-up, cell-based, panel, H9c2 and HL-1, ATP luminescence, set 2 (AID 651871).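 Note: cells exposed to stressor for 2 h before ATP readout; reference of the scale not given here.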 To be noted: H9c2/HL-1 cardiomyocytes, 2-deoxyglucose stress, with 2-deoxyglucose; run 2, at 79 µM (top of the series).
For `COc1ccc2c(c1OC)C(=O)N1c3ccccc3C(=O)N(Cc3cccc(Cl)c3Cl)C21` (stereo not drawn), the activity (protection/inhibition) was 53% and 81.7% and -4.06%.

For `COc1ccc2nc(-c3cc(OC)c(OC)c(OC)c3)cc(C(=O)NCC(=O)Nc3ccc(C(C)=O)cc3)c2c1`, the activity (protection/inhibition) was 82.4%. As for `CCOC(=O)c1cccc(NC(=O)CNC(=O)c2cc(-c3cc(OC)c(OC)c(OC)c3)nc3ccccc23)c1`, the activity (protection/inhibition) came to 78.5%.

For the origin of these results see PubChem BioAssay AID651871 (Sanford-Burnham Center for Chemical Genomics, 2012).
